CHT PAM: allosterically activates the human high affinity choline transporter | Q9GZV3 | actives 0.49% (n = 310,000) | B-score at 10 µM | CHT-expressing cells, membrane potential dye, choline EC20; active compounds read high; LV-AA mutant CHT in HEK293 cells | AID 488977;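 active means initial fluorescence not abnormally high and integrated response B-score, plate-corrected, over 3 SD above library mean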
ANO1 block: inhibitors of mouse TMEM16A calcium-activated chloride channel; actives 1.2% (n = 310,000); HEK293 TMEM16A/YFP iodide influx fluorescence, ionomycin; normalized B-score (activity score, 25-100; higher = stronger inhibition) at 10 µM; AID 588511; Q8BHY3;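 active means ratio plate-corrected score three or more library SD toward inhibition, starting fluorescence score within five deviations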;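 further: score derived from kinetic fluorescence span divided by baseline fluorescence per well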
TMEM16A act: mouse TMEM16A channel activation, primary screen; actives 0.3% (n = 340,000); AID 623877; Q8BHY3; HEK293 TMEM16A/YFP-H148Q/I152L, iodide quench fluorescence; active compounds read low; B-score at 10 µM;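 active means fluorescence-ratio B-score plate-corrected deviation score at least 3 library SD below zero, with starting fluorescence score within 5 deviations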;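 further: channel opened by trigger with iodide after compound preincubation; score built on the fluorescence ratio of max minus min over baseline; more negative score means more quench and so TMEM16A activation or potentiation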
CHT inh: inhibits the human high affinity choline transporter. B-score at 10 µM. Q9GZV3. actives 0.86% (n = 310,000). CHT-expressing cells, membrane potential dye, choline response; active compounds read low;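 active means B-score over 3 SD under the library average, and starting fluorescence ratio not unusually high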;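 further: choline stimulus applied at its EC90 after an EC20 pre-addition; B-score computed on integrated fluorescence ratio after choline addition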
CHT act confirm: human CHT activation, confirmatory screen; shares compounds with CHT PAM; CHT-expressing cells, membrane potential dye fluorescence (FDSS); % of choline EC20–EC90 response window; HEK293 expressing CHT LV-AA mutant; choline added at its EC20; activation, % at 10 µM; actives 91% (n = 2,500);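 active means primary screen active, with duplicate mean activation above negative control mean plus 3 SD, cut at about 11% in these data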
HEK293 MP dye: counter-screen for CHT activators: effect in parental HEK293 cells; shares compounds with CHT PAM; membrane potential dye fluorescence (FDSS); measured after EC20 choline addition; ratio readout change at 10 µM, hits read low; actives 62% (n = 2,500); AID 623908;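 active means duplicate-averaged ratio beyond 3 SD from buffer wells, up or down, though filed actives are nearly all decreases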
Starred values were filed as active, the others as inactive; i = inactive; nt = not tested or not shown. A selection: hits, their analogues and other compounds. The true share with any hit is near 2.4%.

SMILES	CHT PAM	ANO1 block	TMEM16A act	CHT inh	CHT act confirm	HEK293 MP dye
Cc1c2c(n3c(nc4ccccc43)c1C#N)N(CCN1CCOCC1)CC2	7.9*	i	i	i	54*	-46*
CCOC(=O)c1ccc2c(c1)n(CC)c(/C=C/Nc1ccccc1)[n+]2CC	i	i	i	i	32*	-83*
Cn1c(=O)c2c(nc(N3CCOCC3)n2CCCNC2=NCCC2)n(C)c1=O	8.8*	i	i	i	54*	-56*
CCOC(=O)c1cnc2ccc(OCC)cc2c1N1CCN(C)CC1	8.4*	i	i	i	41*	-40*
COCCSc1nc(N)c2c3c(sc2n1)CN(C)CC3	6.4*	i	i	i	41*	-51*
CC(C)(C)NC(=O)c1oc2ccccc2c1COc1ccccc1	i	i	i	i	33*	i
Cc1cc(NC(=O)CSc2ccc3nnc(-c4ccccc4)n3n2)no1	7.1*	i	i	i	48*	-32*
Cc1[nH]c2ccccc2c1SCC(=O)O	i	i	i	i	nt	nt
COc1ccc(Cl)cc1C(Nc1cccnc1)c1ccc2cccnc2c1O (configuration not stated)	i	i	i	i	19*	i
CC(=O)c1ccc(N(CC(=O)NC2CCCC2)C(=O)c2ccc(C)s2)cc1	i	i	i	i	nt	nt
CC(C)NC(=O)N(C)C[C@H]1Oc2c(NS(=O)(=O)c3ccccc3)cccc2C(=O)N([C@H](C)CO)C[C@@H]1C	nt	nt	i	nt	nt	nt
O=C(Cn1cnc2c(OCc3ccccc3)ncnc21)N1CCN(c2ccccn2)CC1	nt	nt	i	nt	nt	nt
O=C1CCC(C(=O)N(Cc2cccs2)C2(C(=O)NC3CCCCC3)CCCCC2)N1 (configuration not stated)	7*	i	i	i	31*	i
Cc1ccc(N2CC(C(=O)Nc3nnc(SCC(=O)NCC4CCCO4)s3)CC2=O)cc1C (configuration not stated)	i	i	i	i	nt	nt
COC(=O)[C@@]12CCCCN1[C@H](c1ccc(-c3ccc(C(C)=O)cc3)cc1)[C@H]1C(=O)N(C)C(=O)[C@H]12	i	i	i	i	nt	nt
O=C(c1cccc(S(=O)(=O)N2CCCC2)c1)N1CCN(c2ccccc2)CC1	i	i	i	i	nt	nt
CCOC(=O)c1[nH]c2ccc(OC)cc2c1NC(C)=O	i	i	nt	i	nt	nt
Cc1cc(NCc2ccco2)nc2cc(O)ccc12	8.6*	i	i	i	29*	-42*
CCNC(=S)NCc1ccco1	i	i	i	i	nt	nt
Cc1cccc(N2CCN(C(=O)c3cc4c(=O)n(C)c5ccccc5c4n3C)CC2)c1C	i	i	i	i	nt	nt
CSc1ccccc1C(=O)Nc1ccc2c(c1)OCO2	i	i	i	i	nt	nt
Cc1nnc(SCCn2c(N3CCN(C)CC3)nc3c2c(=O)[nH]c(=O)n3C)s1	6.9*	i	i	i	59*	-67*
CCc1nccn1Cc1cc(C=O)ccc1OC	i	i	i	i	61*	-44*
NC(N)=Nc1nc(-c2ccccc2)c2cc(F)ccc2n1	i	i	i	i	29*	-48*
CCOC(=O)c1csc(NC(=O)CSc2nnnn2-c2ccc(OC)cc2)n1	i	i	i	i	nt	nt
Nc1nc(CSc2nc3ccccc3s2)nc(N2CCOCC2)n1	i	i	i	i	nt	nt
COc1ccc(CN2CCC(CNS(=O)(=O)c3cccc(C(F)(F)F)c3)CC2)cc1	i	i	i	i	nt	nt
O=C(NCC1CC1)Nc1cccc(C(F)(F)F)c1	i	i	i	i	nt	nt
O=C(Nc1ccccc1)NC1(C(=O)N2CCC(O)CC2)CCCCC1	i	i	i	i	nt	nt
CC(Oc1ccc(F)cc1)C(=O)NN (configuration not stated)	i	i	i	i	nt	nt
